The whole screen tested about 220,000 compounds, of which about 650 (0.3%) were called active. The sample holds actives, similar compounds and a random draw of the others, so the mix is not that of the screen. A number with no mark means an inactive call. No stated cut-off is given here; in the data, active means inhibition above about 40%; inactive means the rest.

For the assay, the target named is Coagulation factor XII (Homo sapiens) (UniProt P00748). The assay can be described thus: human FXIIa protease inhibitors, primary screen, biochemical, 1536-well (AID 800).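 Further: 0% = enzyme with no compound and 100% = blank without enzyme.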 The settings on record: purified FXIIa, Boc-QGR-AMC fluorogenic substrate, 2 h; at 5 µM; stronger effect = higher value.
Coagulation factor XII (Homo sapiens), sequence (P00748 20-372 limits assumed): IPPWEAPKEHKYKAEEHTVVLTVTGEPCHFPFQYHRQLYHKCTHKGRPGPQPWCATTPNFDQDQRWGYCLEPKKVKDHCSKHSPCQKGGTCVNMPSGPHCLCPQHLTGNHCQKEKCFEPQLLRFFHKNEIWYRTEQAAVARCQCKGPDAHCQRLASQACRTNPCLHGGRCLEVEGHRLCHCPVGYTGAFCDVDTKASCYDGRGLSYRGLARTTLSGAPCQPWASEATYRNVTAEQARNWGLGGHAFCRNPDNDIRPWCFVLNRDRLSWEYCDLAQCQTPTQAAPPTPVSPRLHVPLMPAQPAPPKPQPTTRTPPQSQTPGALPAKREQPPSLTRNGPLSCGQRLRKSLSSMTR
Coagulation factor XII (Homo sapiens), sequence (P00748 373-615 limits assumed): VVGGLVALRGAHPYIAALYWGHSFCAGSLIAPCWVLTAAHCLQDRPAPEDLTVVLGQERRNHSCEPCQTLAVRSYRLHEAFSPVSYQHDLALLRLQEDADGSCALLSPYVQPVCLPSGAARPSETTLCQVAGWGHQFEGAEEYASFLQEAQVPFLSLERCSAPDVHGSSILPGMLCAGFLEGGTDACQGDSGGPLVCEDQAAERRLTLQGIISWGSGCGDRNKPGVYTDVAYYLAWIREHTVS
On to `COC(=O)c1ccc(-c2noc(CN(Cc3ccccn3)CC3CCCO3)n2)cc1` (centres undefined), for which the inhibition was 14.6%.

Turning to `CCc1nnc(NC(=O)CCC(=O)NCc2ccccc2OC)s1`, the inhibition was 15%.

As for `COCc1cc(=O)[nH]c(-c2ccc(C(F)(F)F)cc2)n1`, the inhibition was 8.57%.

For the molecule `CCCc1c(C(=O)Nc2ccc(F)cc2)cnn1-c1ccccc1`, the inhibition was -0.53%.

Turning to `C/C(=N/Nc1nc(-c2ccccc2)c(CC(=O)O)s1)c1ccccc1`, the inhibition was 10.1%.

Consider `COc1ccc(CN(C(=O)c2cccs2)c2nccs2)cc1OC`, for which the inhibition was 14.5%.

`O=C(Cc1ccccc1)Nc1c(Cl)ccc2nsnc12`: the inhibition is 2.05%.

With `O=C(NNS(=O)(=O)c1ccccc1C(F)(F)F)c1cc2ncc(C(F)(F)F)cc2s1`, the inhibition is 9.81%.

As for `CCc1ccc(S(=O)(=O)NCC(O)COc2ccc(OC)cc2)cc1` (centres undefined), the inhibition is 6.59%.

`Cc1ccccc1NC(=O)Nc1ccccc1N1CCCCC1`: the inhibition was 5.71%.

Consider `CCC1SC(CC)C(=O)N(CC(=O)NC2CCCCC2)C1=O` (centres undefined), for which the inhibition was 101% (active).

Take `CCOC(=O)CSc1nc(C)c(Oc2ccc(Cl)cc2Cl)c(=O)[nH]1`: the inhibition was 10.3%.

In the case of `Brc1ccc(-c2nn[nH]n2)cc1`, the inhibition is 12.5%.

Turning to `O=C(O)C1CCN(C(=O)c2cc(F)cc3c2OCOC3)CC1`, the inhibition is 4.37%.

As for `COc1ccc(Cl)cc1S(=O)(=O)N1CCC(O)(c2ccc(Cl)cc2)CC1`, the inhibition was 3.43%.

Regarding `CCOC(=O)c1cn(CC)c2cc(F)c(F)cc2c1=O`, the inhibition is 4.45%.

For `FC(F)(F)c1ccnc(Oc2ccc(C3=NCCS3)cc2)c1`, the inhibition was 9.29%.

With `O=C(NNC(=S)NCc1ccccc1)c1ccc(OC(F)F)cc1`, the inhibition is -6.41%.

On to `CCOC(=O)CC1C(=O)NCCN1c1nc2c(C)cccn2c(=O)c1/C=C1\SC(=S)N(C(C)CC)C1=O` (centres undefined), for which the inhibition was 14%.

Take `O=C(Nc1ccc(N2CCN(C(=O)c3ccccc3)CC2)c(Cl)c1)c1ncn[nH]1`: the inhibition was 7.54%.

In the case of `c1ccc(-n2cccc2)c(N2CCCCC2)c1`, the inhibition is 46.9% (active).

With `COc1ccc(CN(Cc2ccc(OC)cc2)C(=O)c2cccs2)cc1`, the inhibition was 45.5% (active).

For `C=CCCN(Cc1ccccc1)S(=O)(=O)c1ccccc1Br`, the inhibition was 5.98%.

Turning to `C[C@H](NC(=O)c1nc[nH]c1C(=O)N[C@@H](C)C(=O)OC(C)(C)C)C(=O)OC(C)(C)C`, the inhibition was 12.4%.

Turning to `Cc1cc(-n2cnc(-c3cn(C)nc3C)n2)no1`, the inhibition was 11.1%.

For `O=C(COC(=O)CCc1nc2ccccc2c(=O)[nH]1)Nc1ccc(N2CCOCC2)cc1`, the inhibition is 1.95%.

In the case of `CCCCC1=CC2=CC(=O)C(C)(OC(=O)CC)C(=O)C2=CN1CCCOC(C)C` (centres undefined), the inhibition was 7.98%.

Turning to `CCCCCCNS(=O)(=O)c1ccccc1Br`, the inhibition was 9.21%.

Consider `CCOc1cc(CO)ccc1OCC(=O)N1CCCCC1`, for which the inhibition was 52.6% (active).

As for `Cc1ccc(C2=C/C(=C\c3cccnc3)C(=O)O2)cc1`, the inhibition is 10.9%.

As for `NC(=O)c1nnsc1-c1ccc(-c2snnc2C(N)=O)cc1`, the inhibition was -1.04%.

As to `O=c1[nH]nc(SCCS(=O)(=O)c2ccc(F)cc2)n1-c1ccccc1C(F)(F)F`, the inhibition was 6.99%.

As for `CN(C)/C=C/c1c(C#N)c(=O)ncn1Cc1ccccc1`, the inhibition is 53% (active).

`O=c1[nH]c(CSc2ccccc2)nc2c1oc1ccccc12`: the inhibition was 7.45%.

On to `O=C(COc1ccc(Cl)cc1[N+](=O)[O-])N1CCCCC1`, for which the inhibition was 2.91%.

Turning to `S=c1[nH]nc(-c2cc(-c3ccccc3)n[nH]2)n1/N=C/c1c2ccccc2cc2ccccc12`, the inhibition was 8.1%.

In the case of `CCc1nnc(NC(=O)CCN(c2ccc(C)cc2)S(=O)(=O)c2ccccc2)s1`, the inhibition is 49.2% (active).

For the molecule `NC(=O)C1=C[C@@H](c2csc3ccccc23)C[C@@H](OCc2ccc(CO)cc2)O1`, the inhibition was 5.57%.

In the case of `O=C(O)CCn1c(O)c(C=C2N=c3ccccc3=N2)sc1=S`, the inhibition is 12.8%.

Take `COP1(=O)C[C@@H](O)[C@@H](O)[C@@H](COCc2ccccc2)O1` (some centres undefined): the inhibition was 5.94%.

With `O=C(Nc1nnc(Cc2ccc(Cl)cc2)s1)c1ccncc1`, the inhibition was 2.31%.

`CN(C)S(=O)(=O)c1ccc(NC(=O)COC(=O)Cn2[nH]c(=O)c3ccccc3c2=O)cc1`: the inhibition was -3.32%.

For the molecule `O=C(c1ccc(Cl)cc1)N1N=C(c2ccccn2)CC1(O)C(F)(F)F` (centres undefined), the inhibition is 8.52%.

For the molecule `O=C(CS(=O)(=O)c1cn(Cc2cccc(F)c2)c2ccccc12)N1CCCCC1`, the inhibition was 14.4%.

Take `O=C(O)C1=C[C@H](c2cccs2)C[C@H](OCCCCO)O1`: the inhibition is 7.11%.

As to `O=C1CCC(=O)N(O)CCCCCNC(=O)CCC(=O)N(O)CCCCCNC(=O)CCC(=O)N(O)CCCCCN1`, the inhibition was 6.14%.

With `COCCCn1c(-c2cccs2)nc2nc3ccccc3nc21`, the inhibition was -19.8%.

With `O=C(Nc1cccc(S(=O)(=O)NC2=NCCC2)c1)C1CCCCC1`, the inhibition is 14.4%.

For the molecule `CNC(=O)c1cccc2nc3ccccc3nc12`, the inhibition was 6.68%.

With `O=C1NNC(c2ccccc2)=N/C1=C\c1ccc(Cl)cc1`, the inhibition is 0.78%.

Take `C/C(=N/NC(=O)CC(=O)N/N=C(\C)c1ccc([N+](=O)[O-])cc1)c1ccc([N+](=O)[O-])cc1`: the inhibition was 6.83%.

For `CSc1nnc(SCc2nc3sc(C(=O)O)c(C)c3c(=O)[nH]2)s1`, the inhibition is 10.1%.

On to `CN(Cc1ccccn1)Cc1nc(-c2ccc(Cl)cc2)no1`, for which the inhibition is 103% (active).

Consider `COc1ccc(Nc2ncnc3sc(-c4ccccc4)cc23)c(OC)c1`, for which the inhibition is 4.94%.

As to `Cc1ccc(Nc2nc(N)nc(CSc3nnc(C)s3)n2)cc1`, the inhibition is 4.96%.

On to `O=[N+]([O-])c1cc(Cl)cc(/C=N/NC(=S)Nc2cc(S(=O)(=O)N3CCOCC3)ccc2Cl)c1O`, for which the inhibition is 6.23%.

Turning to `O=C(N/N=C/c1cccc2cccnc12)[C@H]1C[C@@H]1c1ccccc1`, the inhibition was 8.29%.

For the molecule `O=C(O)C(F)(F)C(NCc1ccccc1)c1ccccc1` (centres undefined), the inhibition was 18.5%.

With `O=C(CN1C(=O)CC(c2ccccc2)=Nc2ccccc21)NC1CCCCC1`, the inhibition is 12.2%.

Consider `Cc1ccc2c(c1)nnc1nnc(SCC(=O)O)n12`, for which the inhibition is 5.33%.

`NC(=O)CC(NC(=O)Cc1cccc2ccccc12)c1ccc(NCc2cc(F)ccc2F)c([N+](=O)[O-])c1` (centres undefined): the inhibition is 3.78%.

For `Cc1cc(N)n(-c2ccc(S(=O)(=O)N3CCCC3)cc2[N+](=O)[O-])n1`, the inhibition is 3.82%.

In the case of `CN(c1ccccn1)c1ncnc2[nH]ncc12`, the inhibition is 3.53%.

As for `CN(C)C(=O)c1coc2nc3ccccc3nc12`, the inhibition is 7.55%.

As to `O=C(CSC(=S)N1CCCCC1)c1c(F)cccc1F`, the inhibition was 6.72%.

For `O=C(NCc1cccnc1)c1cnc2ccccc2n1`, the inhibition was 8.13%.

Consider `C=C(C)C(=O)Nc1cccc(C2=NOC3(C2)C[C@H](C(N)=O)N(C(=O)C(c2ccccc2)c2ccccc2)C3)c1` (some centres undefined), for which the inhibition was 0.36%.

As to `CC(C)(C)C(=O)Nc1c(Br)c(C2CC2)nn1-c1ccccc1`, the inhibition was 6.88%.

In the case of `O=C(CS(=O)(=O)c1cn(Cc2ccc(Cl)cc2)c2ccccc12)N1CCOCC1`, the inhibition was 45.4% (active).

As to `COc1cccc(NC(=O)CS(=O)(=O)c2cn(CC(=O)N3CCOCC3)c3ccccc23)c1`, the inhibition is 2.47%.

As to `Cc1nc(N)[nH]c(=O)c1Oc1cccc(C(F)(F)F)c1`, the inhibition is 3.61%.

Regarding `COc1ccc2oc(N)c(C=O)c(=O)c2c1`, the inhibition is 8.71%.

In the case of `Cc1cc(Cl)ccc1NNC(=O)c1snnc1C`, the inhibition is 7.13%.

`Cc1nc(=O)c(-c2ccccc2)c(C)n1-c1ccc(Br)cc1`: the inhibition is 7.02%.

Take `CCOCCn1c(-c2ccccc2)nc2ccccc21`: the inhibition is 9.94%.

For `CC1=NNC(=O)C1CC(=O)N/N=C/c1ccncc1` (centres undefined), the inhibition was 2.75%.

In the case of `CCOC(=O)c1cc(C)nc(S(C)(=O)=O)c1C#N`, the inhibition was 2.84%.

On to `CN(C)/C=C1/C(=O)Nc2ccccc21`, for which the inhibition was 8.66%.

As to `CSCC[C@H](NC(=O)NC1CCCC1)C(=O)O`, the inhibition was 0.35%.

On to `Cc1ccc(NNC(=O)c2cccs2)cc1Cl`, for which the inhibition is 8.48%.

With `CCc1cccc(CC)c1NC(=S)Nc1ccc2cn[nH]c2c1`, the inhibition is 10%.

Regarding `Cc1ccc(S(=O)(=O)N2CCN(C(=O)COC(=O)c3c(C)noc3C)CC2)c(C)c1`, the inhibition was 7.88%.

Consider `CCOC(=O)c1cnc(COc2ccccc2Cl)[nH]c1=O`, for which the inhibition is 3.67%.

Turning to `COC(=O)CSc1ncnc2c1cnn2-c1ccc(C)cc1C`, the inhibition is 5.55%.

As to `Nc1ccccc1Sc1cc(Cl)nnc1Cl`, the inhibition is 12.7%.

As to `CC(=O)c1ccc(NC(=O)C2CC(=O)Nc3nc4ccccc4n32)cc1` (centres undefined), the inhibition is 8.34%.

Take `O=C(NCc1ccc2c(c1)OCO2)c1sccc1Br`: the inhibition is 8.69%.

As for `Cc1ccc(NNC(=O)C2CCC2)cc1C`, the inhibition was 10.5%.

`COc1ccc(SC[C@H](Cc2ccccc2)N2CCN(CCc3ccccc3)CCC2=O)cc1`: the inhibition is 9.1%.

Consider `CN(C)/C=C1\C=C(c2ccccc2)OC1=O`, for which the inhibition is 49.5% (active).

On to `CCOC(=O)NNc1cc(C(F)(F)F)ccn1`, for which the inhibition was 9.46%.

`CCN1CC(CN(C)Cc2nc(-c3ccc(Cl)cc3)no2)CC1=O` (centres undefined): the inhibition was 7.51%.

As to `Cc1cc(C)cc(OCC(=O)O/N=C(\N)Cc2ccc([N+](=O)[O-])cc2)c1`, the inhibition is 0.85%.

Regarding `CN(c1ccc(OCC(=O)NC2=NCCS2)cc1)S(=O)(=O)c1ccc(F)cc1`, the inhibition is 7.4%.

With `CCOC(=O)c1nnn2c1nc(N1CCN(c3ccccc3)CC1)c1ccccc12`, the inhibition is 5.24%.

For `O=C(CN1C(=O)NC2(CCCCCC2)C1=O)NC1CC1`, the inhibition was 0.9%.

Consider `CCOc1ccc(C2c3[nH]c4ccccc4c3CCN2Cc2cccn2-c2ncccn2)cc1` (centres undefined), for which the inhibition was 4.53%.

As for `O=C(Cn1cnc2cc([N+](=O)[O-])ccc2c1=O)NC(=O)NCc1ccccc1`, the inhibition is 1.31%.

As to `O=C(c1ccc(F)cc1)n1c(=S)nc2ccccn21`, the inhibition was 0.92%.

Usually inhibition stands for the change of the read-out against control, counted positive when it falls.

These data come from PubChem BioAssay AID800 (PCMD, 2007).
